Assay outcomes as filed in PubChem.
CHT allo act: allosteric activators of human choline transporter CHT | CHT-expressing cells, membrane potential dye, choline EC20; active compounds read high; LV-AA mutant CHT in HEK293 cells | hit rate 0.49% among 310,000 | Q9GZV3 | B-score at 10 µM;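 active = initial fluorescence not abnormally high and integrated response B-score, plate-corrected, over 3 SD above library mean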
Target sequence (Q9GZV3 whole entry, looked up): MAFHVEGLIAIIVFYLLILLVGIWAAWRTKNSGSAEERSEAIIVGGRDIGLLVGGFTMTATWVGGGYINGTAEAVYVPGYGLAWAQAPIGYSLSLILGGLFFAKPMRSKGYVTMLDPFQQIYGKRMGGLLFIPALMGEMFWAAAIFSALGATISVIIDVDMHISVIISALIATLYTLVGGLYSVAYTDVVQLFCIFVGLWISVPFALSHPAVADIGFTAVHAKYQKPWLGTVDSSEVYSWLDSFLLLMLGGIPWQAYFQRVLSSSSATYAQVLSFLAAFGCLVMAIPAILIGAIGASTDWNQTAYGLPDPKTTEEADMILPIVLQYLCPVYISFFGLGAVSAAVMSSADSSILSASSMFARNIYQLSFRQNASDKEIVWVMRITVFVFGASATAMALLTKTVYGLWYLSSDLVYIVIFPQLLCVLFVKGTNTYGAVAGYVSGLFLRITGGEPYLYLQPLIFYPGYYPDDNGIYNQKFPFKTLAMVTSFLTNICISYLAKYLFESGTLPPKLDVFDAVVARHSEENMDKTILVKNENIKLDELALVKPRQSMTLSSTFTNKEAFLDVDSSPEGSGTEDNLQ
CHT inh: inhibitors of human choline transporter CHT; Q9GZV3; CHT-expressing cells, membrane potential dye, choline response; active compounds read low; B-score at 10 µM; hit rate 0.86% among 310,000;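 active = B-score over 3 SD under the library average, and starting fluorescence ratio not unusually high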;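 note: choline stimulus applied at its EC90 after an EC20 pre-addition; B-score computed on integrated fluorescence ratio after choline addition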
EP2 antag: blocks the human prostaglandin E2 receptor EP2. P43116. inhibition, % at 25 µM. hit rate 0.52% among 260,000. C6 glioma cells expressing human EP2, cAMP TR-FRET; cells stimulated with saturating PGE2;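 active = percent inhibition above 40 after rounding to a whole number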;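 note: rat C6 glioma host cells with rolipram phosphodiesterase inhibitor present; the protocol text gives 20 µM as final concentration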
EP2 mod: modulators of human EP2 prostaglandin E2 receptor. P43116. EP2-expressing cells, cAMP HTRF FRET, PGE2 co-stimulation. induction, % at 25 µM. hit rate 0.83% among 260,000. AID 940;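 active = compounds whose cAMP rise, as percent of the full-agonist control response, exceeds 60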;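 note: rat C6 glioma line stably carrying human EP2 under a CMV promoter; the protocol text gives 20 µM as final concentration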
CHT activ conf: confirmation of human choline transporter (CHT) activators; AID 504833; activation, % at 10 µM; hit rate 91% among 2,500; CHT-expressing cells, membrane potential dye fluorescence (FDSS); % of choline EC20–EC90 response window; HEK293 expressing CHT LV-AA mutant; choline added at its EC20; shares compounds with CHT allo act;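 active = primary screen active, with duplicate mean activation above negative control mean plus 3 SD, cut at about 11% in these data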
HEK293 MP dye: activity in parental HEK293 cells lacking CHT; hit rate 62% among 2,500; membrane potential dye fluorescence (FDSS); measured after EC20 choline addition; shares compounds with CHT allo act; AID 623908; ratio readout change at 10 µM, hits read low;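 active = duplicate-averaged ratio beyond 3 SD from buffer wells, up or down, though filed actives are nearly all decreases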
Numbers stand for hits. Only some compounds are listed: those with a hit (about 2.1% of all), similar ones and a draw of the others.

Results for O=C(CCSc1nc(-c2ccc3c(c2)OCO3)cc(C(F)(F)F)n1)NCC1CCCO1 (stereo unspecified) ?
EP2 antag: inactive; EP2 mod: inactive

Results for CCN(Cc1ccccc1)C(=O)c1nn(-c2ccc(OC)cc2)c(=O)c2c1c1ccccc1n2C ?
CHT allo act: inactive; CHT inh: inactive; EP2 antag: inactive; EP2 mod: inactive; CHT activ conf: 46.4; HEK293 MP dye: inactive

How did CCc1nccn1Cc1cc(C=O)ccc1OC do in these assays?
CHT allo act: inactive; CHT inh: inactive; EP2 antag: inactive; EP2 mod: inactive; CHT activ conf: 61; HEK293 MP dye: -44

What do the screens show for `COc1ccc2[nH]c(=O)c(CN(C(=S)Nc3ccc(C)cc3)C3CCCCC3)cc2c1`?
EP2 antag: inactive; EP2 mod: inactive

Results for Clc1ccc(-c2nc3ccncc3[nH]2)cc1 ?
CHT allo act: 6.77; CHT inh: inactive; EP2 antag: inactive; EP2 mod: inactive; CHT activ conf: 51.6; HEK293 MP dye: -50.8

How did CN(Cc1cc(=O)[nH]c2ccccc12)C(=O)c1cnn(-c2ccc(F)cc2)c1 do in these assays?
EP2 antag: inactive; EP2 mod: inactive

Results for CCOc1ccc(-c2csc(NC(=O)C(C)C)n2)cc1 ?
EP2 antag: inactive; EP2 mod: inactive

What do the screens show for `CCOc1ccc(C(C)=O)cc1CSC(=N)N`?
CHT allo act: inactive; CHT inh: inactive; EP2 antag: inactive; EP2 mod: inactive; CHT activ conf: 12.6; HEK293 MP dye: -45.4

Results for N=c1c2c3c(sc2ncn1CCCO)CCCC3 ?
CHT allo act: 9.5; CHT inh: inactive; EP2 antag: inactive; EP2 mod: inactive; CHT activ conf: 26; HEK293 MP dye: -56

How did Cc1cc(C[n+]2cc(Cl)ccc2N)c2ncccc2c1 do in these assays?
CHT allo act: 15.8; CHT inh: inactive; EP2 antag: inactive; EP2 mod: inactive; CHT activ conf: 45.6; HEK293 MP dye: -39

Results for O=c1[nH]cccc1-c1nc2ccccc2[nH]1 ?
CHT allo act: inactive; CHT inh: inactive; CHT activ conf: 34; HEK293 MP dye: -30

How did CCc1ccc2[nH]c(=O)c(C(c3nnnn3Cc3ccccc3)N3CCc4ccccc43)cc2c1 (stereo unspecified) do in these assays?
EP2 antag: inactive; EP2 mod: inactive

How did COc1ccc(CN(Cc2cnc[nH]2)Cc2ccco2)c(OC)c1 do in these assays?
EP2 antag: inactive; EP2 mod: inactive

How did COc1ccc(C(=O)c2c3ccc(C(F)(F)F)cc3[n+]([O-])n2CCCC(N)=O)cc1 do in these assays?
CHT allo act: inactive; CHT inh: inactive

How did COc1ccc2nc(C)cc(SCC(=O)N3CCCCC3)c2c1 do in these assays?
CHT allo act: inactive; CHT inh: inactive; EP2 antag: inactive; EP2 mod: inactive; CHT activ conf: 31.8; HEK293 MP dye: -45.2

Results for COc1cc(-c2nc3ccccn3c2NCC2CCCO2)ccc1O (stereo unspecified) ?
CHT allo act: inactive; CHT inh: inactive; EP2 antag: inactive; EP2 mod: inactive; CHT activ conf: 44; HEK293 MP dye: -47

How did COCCn1nnnc1C(c1ccccn1)N1CCN(c2cc(Cl)ccc2C)CC1 (stereo unspecified) do in these assays?
CHT allo act: 7.9; CHT inh: inactive; EP2 antag: inactive; EP2 mod: inactive; CHT activ conf: 15.1; HEK293 MP dye: inactive

How did C[n+]1cccc2ccc3c(c21)OC(N)=C(C#N)C3c1ccccc1 (stereo unspecified) do in these assays?
CHT allo act: 10; CHT inh: inactive; EP2 antag: inactive; EP2 mod: inactive; CHT activ conf: 72; HEK293 MP dye: -80

How did CCC(=O)N1CCN(c2ccc(NC(=O)c3ccc([N+](=O)[O-])o3)cc2Cl)CC1 do in these assays?
EP2 antag: inactive; EP2 mod: inactive

What do the screens show for `COc1ccccc1C(=O)Oc1cc2c3c(c1)C(C)=CC(C)(C)N3C(=O)C2=O`?
EP2 antag: inactive; EP2 mod: inactive

How did O=c1[nH]cnc2sc3c(c12)CCN(Cc1ccccc1)C3 do in these assays?
CHT allo act: inactive; CHT inh: inactive; EP2 antag: inactive; EP2 mod: inactive

What do the screens show for `Nc1ncnc2c1ncn2[C@@H]1O[C@H](CO)[C@H](O)C1O` (stereo partly specified)?
EP2 antag: inactive; EP2 mod: inactive

What do the screens show for `Cc1ccc(OCc2nc(C#N)c(NCc3ccc4c(c3)OCO4)o2)cc1`?
CHT allo act: 7.5; CHT inh: inactive; EP2 antag: inactive; EP2 mod: inactive; CHT activ conf: 30; HEK293 MP dye: inactive
